The supplement of paper PMC10849652
The full data set covers some 8,800 targets. This sample favours those with a hit. About 0.5% of all pairs of compound and target were hits. Values without a mark were called inactive.

How the values were obtained:
Assay in all cases: log2 fold change, soluble protein after heating vs DMSO (PISA); higher = thermal stabilisation; K562 lysate, 10 uM; active = over 0.2 and 3.5 SD of the protein, either way, in both replicates (recomputed)
lapatinib = compound: CS(=O)(=O)CCNCc1ccc(-c2ccc3ncnc(Nc4ccc(OCc5cccc(F)c5)c(Cl)c4)c3c2)o1 [lapatinib]
Procedure, shortened: (§1)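 To prepare the extract, K562 pellets were dounce-homogenised in PBS pH 7.4 with 1 mM MgCl2, giving crude material at 1 mg/mL protein. This was treated with 10 μM compound for 30 min, then heated in aliquots for 3 min over 48°C-58°C before pooling and addition of NP-40 to 0.5% at 4°C. Centrifugation at 21,000xg for 90 min left soluble protein in the supernatant, which TMTpro 16plex LC-MS/MS quantified with equalised channel sums. Results are log-two fold changes in thermal stability compared with solvent controls, from duplicates.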

[1] = compound: C[C@H](C1=CC=C(C=C1)C(=O)NC2=C3C=CNC3=NC=C2)N
Procedure, shortened: as §1

duvelisib = compound: C[C@H](Nc1ncnc2nc[nH]c12)c1cc2cccc(Cl)c2c(=O)n1-c1ccccc1 [duvelisib]
Procedure, shortened: as §1

gandotinib = compound: Cc1cc(Nc2cc(CN3CCOCC3)c3nc(C)c(Cc4ccc(Cl)cc4F)n3n2)n[nH]1 [gandotinib]
Procedure, shortened: as §1

tozasertib = compound: Cc1cc(Nc2cc(N3CCN(C)CC3)nc(Sc3ccc(NC(=O)C4CC4)cc3)n2)n[nH]1 [tozasertib]
Procedure, shortened: as §1

[2] = compound: Cc1cccc(CC(=O)N2CCc3c2ccc(-c2cn(C)c4ncnc(N)c24)c3F)n1
Procedure, shortened: as §1

dasatinib = compound: Cc1nc(Nc2ncc(C(=O)Nc3c(C)cccc3Cl)s2)cc(N2CCN(CCO)CC2)n1 [dasatinib]
Procedure, shortened: as §1

[3] = compound: Cn1cc(-c2ccc3c(c2)CCN3C(=O)Cc2cccc(C(F)(F)F)c2)c2c(N)ncnc21
Procedure, shortened: as §1

[4] = compound: NC(=O)c1cnc(N[C@@H]2CCCC[C@@H]2N)nc1Nc1cccc(-n2nccn2)c1
Procedure, shortened: as §1

[5] = compound: NC1(c2ccc(-c3nc4ccn5c(=O)[nH]nc5c4cc3-c3ccccc3)cc2)CCC1
Procedure, shortened: as §1

crizotinib = compound: C[C@@H](Oc1cc(-c2cnn(C3CCNCC3)c2)cnc1N)c1c(Cl)ccc(F)c1Cl [crizotinib]
Procedure, shortened: as §1

doramapimod = compound: Cc1ccc(-n2nc(C(C)(C)C)cc2NC(=O)Nc2ccc(OCCN3CCOCC3)c3ccccc23)cc1 [doramapimod]
Procedure, shortened: as §1

nilotinib = compound: Cc1cn(-c2cc(NC(=O)c3ccc(C)c(Nc4nccc(-c5cccnc5)n4)c3)cc(C(F)(F)F)c2)cn1 [nilotinib]
Procedure, shortened: as §1

[6] = compound: Cc1nc(Nc2n[nH]c3c2CN(C(=O)N[C@H](CN(C)C)c2ccccc2)C3(C)C)c2sccc2n1
Procedure, shortened: as §1

[7] = compound: Cc1ncc(-c2ccnc(Nc3ccc(S(C)(=O)=O)cc3)n2)n1C(C)C
Procedure, shortened: as §1

quisinostat = compound: Cn1cc(CNCC2CCN(c3ncc(C(=O)NO)cn3)CC2)c2ccccc21 [quisinostat]
Procedure, shortened: as §1

tipifarnib = compound: Cn1cncc1[C@@](N)(c1ccc(Cl)cc1)c1ccc2c(c1)c(-c1cccc(Cl)c1)cc(=O)n2C [tipifarnib]
Procedure, shortened: as §1

[8] = compound: NC(=O)Nc1cc(-c2cccc(F)c2)sc1C(=O)N[C@H]1CCCNC1
Procedure, shortened: as §1

pictilisib = compound: CS(=O)(=O)N1CCN(Cc2cc3nc(-c4cccc5[nH]ncc45)nc(N4CCOCC4)c3s2)CC1 [pictilisib]
Procedure, shortened: as §1

bafetinib = compound: Cc1ccc(NC(=O)c2ccc(CN3CC[C@H](N(C)C)C3)c(C(F)(F)F)c2)cc1Nc1nccc(-c2cncnc2)n1 [bafetinib]
Procedure, shortened: as §1

Sequence of UniProt Q9Y2H1 (Q9Y2H1 whole entry, looked up): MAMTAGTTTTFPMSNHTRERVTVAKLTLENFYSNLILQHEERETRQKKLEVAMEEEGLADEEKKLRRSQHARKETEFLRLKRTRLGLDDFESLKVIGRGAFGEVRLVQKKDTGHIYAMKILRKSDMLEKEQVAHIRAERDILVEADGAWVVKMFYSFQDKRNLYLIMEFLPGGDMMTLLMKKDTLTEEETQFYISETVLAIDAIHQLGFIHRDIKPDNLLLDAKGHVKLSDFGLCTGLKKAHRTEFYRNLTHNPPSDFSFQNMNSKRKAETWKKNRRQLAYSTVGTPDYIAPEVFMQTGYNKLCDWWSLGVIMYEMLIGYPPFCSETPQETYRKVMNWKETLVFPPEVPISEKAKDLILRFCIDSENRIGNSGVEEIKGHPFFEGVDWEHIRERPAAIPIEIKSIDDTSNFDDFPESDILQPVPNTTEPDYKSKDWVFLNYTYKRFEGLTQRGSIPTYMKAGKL
Sequence of UniProt Q96CQ1 (Q96CQ1 whole entry, looked up): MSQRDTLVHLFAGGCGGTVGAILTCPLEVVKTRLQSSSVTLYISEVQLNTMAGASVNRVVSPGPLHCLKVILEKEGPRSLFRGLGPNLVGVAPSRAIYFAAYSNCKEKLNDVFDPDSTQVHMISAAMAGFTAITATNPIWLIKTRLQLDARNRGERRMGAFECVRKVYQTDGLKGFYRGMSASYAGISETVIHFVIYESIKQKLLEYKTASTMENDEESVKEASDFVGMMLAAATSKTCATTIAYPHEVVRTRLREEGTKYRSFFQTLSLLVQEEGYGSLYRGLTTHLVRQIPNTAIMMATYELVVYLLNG
Sequence of UniProt O60225 (O60225 whole entry, looked up): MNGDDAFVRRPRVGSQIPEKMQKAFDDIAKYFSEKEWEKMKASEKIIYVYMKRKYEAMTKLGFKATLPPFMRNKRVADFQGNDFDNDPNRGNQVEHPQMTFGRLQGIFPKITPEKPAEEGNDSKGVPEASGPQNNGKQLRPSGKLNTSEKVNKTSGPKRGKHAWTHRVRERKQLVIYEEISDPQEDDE
Sequence of UniProt O60906 (O60906 whole entry, looked up): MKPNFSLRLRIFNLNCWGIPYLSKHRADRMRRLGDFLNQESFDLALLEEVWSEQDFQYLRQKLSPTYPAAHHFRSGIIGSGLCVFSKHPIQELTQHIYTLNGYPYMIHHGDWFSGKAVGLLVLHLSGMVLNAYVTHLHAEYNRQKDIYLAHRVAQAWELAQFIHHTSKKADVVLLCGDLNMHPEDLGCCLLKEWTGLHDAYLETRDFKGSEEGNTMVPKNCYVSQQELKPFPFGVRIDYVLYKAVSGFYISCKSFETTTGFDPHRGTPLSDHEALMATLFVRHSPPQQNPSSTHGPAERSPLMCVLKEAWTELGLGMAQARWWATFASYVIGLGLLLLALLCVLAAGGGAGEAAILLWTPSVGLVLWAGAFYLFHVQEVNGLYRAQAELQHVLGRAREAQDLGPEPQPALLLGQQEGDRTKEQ
Sequence of UniProt P12931 (P12931 whole entry, looked up): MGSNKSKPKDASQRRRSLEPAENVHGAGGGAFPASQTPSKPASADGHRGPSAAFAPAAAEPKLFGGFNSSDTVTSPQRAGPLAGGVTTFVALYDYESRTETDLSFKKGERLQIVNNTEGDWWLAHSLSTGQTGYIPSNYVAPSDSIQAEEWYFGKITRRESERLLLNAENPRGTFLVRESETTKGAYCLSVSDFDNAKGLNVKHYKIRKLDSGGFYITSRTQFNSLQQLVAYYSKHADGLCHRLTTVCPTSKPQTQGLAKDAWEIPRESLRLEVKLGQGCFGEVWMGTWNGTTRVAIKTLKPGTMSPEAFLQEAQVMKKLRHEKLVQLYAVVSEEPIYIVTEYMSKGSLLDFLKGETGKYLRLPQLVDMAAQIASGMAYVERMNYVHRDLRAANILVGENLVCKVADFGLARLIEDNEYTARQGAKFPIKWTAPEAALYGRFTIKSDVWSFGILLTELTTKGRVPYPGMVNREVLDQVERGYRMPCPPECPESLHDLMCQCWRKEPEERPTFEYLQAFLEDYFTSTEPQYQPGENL
Sequence of UniProt Q9UEE5 (Q9UEE5 whole entry, looked up): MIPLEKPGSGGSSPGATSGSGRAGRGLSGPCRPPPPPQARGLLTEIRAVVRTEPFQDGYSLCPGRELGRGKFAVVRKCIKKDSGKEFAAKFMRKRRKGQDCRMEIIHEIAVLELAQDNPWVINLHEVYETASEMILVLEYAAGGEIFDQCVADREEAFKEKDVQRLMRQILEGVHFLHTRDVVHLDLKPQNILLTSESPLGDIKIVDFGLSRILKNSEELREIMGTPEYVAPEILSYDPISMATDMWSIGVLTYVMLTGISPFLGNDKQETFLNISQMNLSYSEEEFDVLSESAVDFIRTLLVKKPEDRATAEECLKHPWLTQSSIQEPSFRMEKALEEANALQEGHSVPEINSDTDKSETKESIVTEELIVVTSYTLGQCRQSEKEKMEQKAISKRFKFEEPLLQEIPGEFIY
Sequence of UniProt Q96BD0 (Q96BD0 whole entry, looked up): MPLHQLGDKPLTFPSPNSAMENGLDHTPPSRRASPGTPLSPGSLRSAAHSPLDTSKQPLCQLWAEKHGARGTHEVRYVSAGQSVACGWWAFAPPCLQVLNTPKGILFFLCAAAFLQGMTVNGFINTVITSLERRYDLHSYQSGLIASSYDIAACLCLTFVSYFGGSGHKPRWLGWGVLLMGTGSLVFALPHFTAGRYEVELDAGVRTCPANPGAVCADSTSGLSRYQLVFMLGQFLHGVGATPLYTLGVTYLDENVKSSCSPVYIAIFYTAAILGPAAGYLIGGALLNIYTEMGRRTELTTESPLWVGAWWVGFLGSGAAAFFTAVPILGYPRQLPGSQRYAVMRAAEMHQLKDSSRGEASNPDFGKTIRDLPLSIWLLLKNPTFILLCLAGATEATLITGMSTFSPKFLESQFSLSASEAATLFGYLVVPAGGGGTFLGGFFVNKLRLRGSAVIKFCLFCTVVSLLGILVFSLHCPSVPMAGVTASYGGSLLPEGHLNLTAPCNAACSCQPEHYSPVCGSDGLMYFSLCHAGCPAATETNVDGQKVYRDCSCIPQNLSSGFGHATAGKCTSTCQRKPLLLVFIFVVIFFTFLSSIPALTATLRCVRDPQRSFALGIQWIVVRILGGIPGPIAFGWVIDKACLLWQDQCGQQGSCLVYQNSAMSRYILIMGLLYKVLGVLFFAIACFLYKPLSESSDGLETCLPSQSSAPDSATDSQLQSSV
Sequence of UniProt Q15544 (Q15544 whole entry, looked up): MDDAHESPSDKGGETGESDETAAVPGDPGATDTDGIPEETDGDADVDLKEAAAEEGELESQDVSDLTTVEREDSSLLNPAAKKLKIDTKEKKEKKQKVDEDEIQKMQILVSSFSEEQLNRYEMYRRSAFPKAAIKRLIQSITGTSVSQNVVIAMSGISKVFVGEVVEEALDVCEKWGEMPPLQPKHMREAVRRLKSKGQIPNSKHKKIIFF
Sequence of UniProt O00161 (O00161 whole entry, looked up): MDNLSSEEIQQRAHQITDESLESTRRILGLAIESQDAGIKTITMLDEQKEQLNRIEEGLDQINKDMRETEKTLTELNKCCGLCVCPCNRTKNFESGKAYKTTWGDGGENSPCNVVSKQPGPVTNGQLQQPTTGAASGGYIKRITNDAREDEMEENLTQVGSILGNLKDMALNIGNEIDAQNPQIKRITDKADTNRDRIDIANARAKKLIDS
Sequence of UniProt O95793 (O95793 whole entry, looked up): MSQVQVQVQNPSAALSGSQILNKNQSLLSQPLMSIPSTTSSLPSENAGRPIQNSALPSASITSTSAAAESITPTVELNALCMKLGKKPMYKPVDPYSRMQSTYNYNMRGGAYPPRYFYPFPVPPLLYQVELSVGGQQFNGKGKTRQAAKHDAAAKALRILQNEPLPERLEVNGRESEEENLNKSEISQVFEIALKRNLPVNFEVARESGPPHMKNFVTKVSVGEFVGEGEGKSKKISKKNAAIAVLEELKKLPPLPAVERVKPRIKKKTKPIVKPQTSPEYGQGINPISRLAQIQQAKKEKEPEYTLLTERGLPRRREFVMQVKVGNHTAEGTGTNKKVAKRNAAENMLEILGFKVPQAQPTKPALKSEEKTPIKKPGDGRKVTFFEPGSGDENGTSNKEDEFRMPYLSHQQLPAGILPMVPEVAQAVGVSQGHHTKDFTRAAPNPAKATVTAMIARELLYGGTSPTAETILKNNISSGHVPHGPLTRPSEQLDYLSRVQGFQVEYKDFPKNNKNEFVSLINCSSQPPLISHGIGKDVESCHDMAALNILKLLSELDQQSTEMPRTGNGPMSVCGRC
Sequence of UniProt P49675 (P49675 whole entry, looked up): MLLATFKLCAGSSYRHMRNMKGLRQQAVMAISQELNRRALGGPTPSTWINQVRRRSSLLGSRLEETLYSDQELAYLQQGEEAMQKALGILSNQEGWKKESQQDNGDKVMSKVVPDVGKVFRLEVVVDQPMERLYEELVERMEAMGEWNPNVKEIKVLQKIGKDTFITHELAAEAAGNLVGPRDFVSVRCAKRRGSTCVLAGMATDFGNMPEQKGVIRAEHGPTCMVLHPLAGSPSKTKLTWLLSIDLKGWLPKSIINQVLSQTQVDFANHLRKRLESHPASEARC

Target	log2 fold change (lapatinib)	log2 fold change [1]	log2 fold change (duvelisib)	log2 fold change (gandotinib)	log2 fold change (tozasertib)	log2 fold change [2]	log2 fold change (dasatinib)	log2 fold change [3]	log2 fold change [4]	log2 fold change [5]	log2 fold change (crizotinib)	log2 fold change (doramapimod)	log2 fold change (nilotinib)	log2 fold change [6]	log2 fold change [7]	log2 fold change (quisinostat)	log2 fold change (tipifarnib)	log2 fold change [8]	log2 fold change (pictilisib)	log2 fold change (bafetinib)
SMPD2 (UniProt O60906)	0.015	0.106	0.107	-0.051	-0.031	0.03	-0.169	-0.102	0.029	0.069										
SLC25A36 (UniProt Q96CQ1)	-0.019	0.029	-0.122	0.024	-0.09	-0.006	0.012	0.085	0.003	-0.031	0.022	-0.011	0.081	-0.007	0.04	0.045	-0.119	-0.08		
SRC isoform 2 (UniProt P12931)	-0.001	0.151	0.001	0.061	0.098	-0.015		-0.023	0.015	0.012									-0.078	-0.153
SSX5 isoform 2 (UniProt O60225)	0.042	-0.476		0.092	0.085	0.183			0.026	0.15			0.008	-0.018	0.064		0.061		0.082	-0.04
STK38L (UniProt Q9Y2H1)			-0.007		-0.009		-0.002	0.102		-0.046	-0.059	-0.025	-0.08	0.68 (active)	-0.009	-0.122	0.04	0.552 (active)		
SLCO4A1 (UniProt Q96BD0)		0.016		0.062		0.012							-0.006	0.044	0.008		0.076		-0.687 (active)	-0.334
SZT2 (UniProt Q5T011)	0.275	-0.108	-0.081	-0.17	-0.097	0.22	0.04	-0.122	-0.009	-0.046			-0.03	0.434	0.02		-0.019		0.189	-0.214
SNAP23 isoform 2 (UniProt O00161)	0.075	0.188		-0.054	-0.185	-0.163			0.046	-0.116			0.011	-0.041	-0.054		-0.016			
STAR (UniProt P49675)		0.117	0.017	0.156	0.063	0.142	0.046	0.011		-0.146	-0.123	0.019	0.037	-0.092	-0.019	-0.041	0.203	-0.135		
TAF11 (UniProt Q15544)	0.003	-0.036	-0.06	0.026	0.102	0	-0.142	-0.051	-0.03		-0.085	0.023	0.05	-0.049	-0.034	-0.085	0.057	0.046		
STAU1 isoform 3 (UniProt O95793)		-0.298		0.112		0.078				-0.047	0.049	0.269	-0.051	-0.024	-0.023	-0.11	0.032	0.088	0.048	-0.086
STK17A (UniProt Q9UEE5)		0.315		-0.001		-0.197							0.076	0.188	0.249		-0.387			
